Common to all, as to experiment: NCI-60 one-dose screen, 48 h (100 = growth as untreated, 0 = no growth, -100 = all killed)
Holding throughout (details): 10 µM unless noted

Assay [1] relates to SK-MEL-2 melanoma.
Assay [2] concerns EKVX NSCLC.
The test system of assay [3] is SN12C renal.
The test system of assay [4] is UO-31 renal.
Assay [5] relates to TK-10 renal.
The test system of assay [6] is ACHN renal.
Assay [7] deals with CAKI-1 renal.
Assay [8] relates to A498 renal.
In assay [9] the test system is CCRF-CEM leukemia.
For assay [10], the system named is MOLT-4 leukemia.

Structures are written as SMILES. About 83,000 compounds went through this panel and 20% of them were active in at least one assay; those are over-represented in the sample as a whole.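 Assay: single dose, 48 h. Readout: percent growth (0 = no net growth; negative = cell death). Active: <10.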 Values without a mark were called inactive. Calls of active or inactive are those of the source.

Take `COc1ccc(C(=O)c2ccc(C)cc2)c(OC)c1OC`: the growth in assay [1] was 60.3%; in assay [2], 92.7%; in [3], 91.8%; in assay [4] it was 72.6%; in [5], 97.7%; in assay [6], 97.3%. Further, the growth in assay [7] is 64.8%; in assay [8] it was 70.1%; in [9], 89%; in [10] it was 46.8%.

Consider `O=S(=O)(NCCNc1cc(-c2cn(-c3ccccc3)nc2-c2cccc(O)c2)ccn1)c1ccc(Br)cc1`, for which the growth in [1] was 20.7%; in assay [2], 34.9%; in assay [3], 34.4%; in assay [4], 19.8%; in assay [5], 46.1%; in [6], 23.7%. Moreover, the growth is 43.2% in [7], 53.7% in assay [8], 9.77% (active) in assay [9] and 8.59% (active) in assay [10].

As to `Cn1c(=O)c2c(ncn2CC(=O)Nc2ccc(S(N)(=O)=O)cc2)n(C)c1=O`, the growth in assay [1] is 104%; in [2] it was 103%; in assay [3], 105%; in [4], 88.8%; in assay [5], 91.8%; in assay [6], 111%. For the same compound, the growth was 93.8% in [7], 105% in assay [8], 97.5% in assay [9] and 103% in assay [10].

Take `O=[N+]([O-])c1cc(S(=O)(=O)c2ccc(F)c([N+](=O)[O-])c2)ccc1F`: the growth in assay [1] was 112%; in assay [2], 117%; in assay [3] it was 108%; in assay [4], 86.1%; in assay [5], 119%; in assay [6] it was 97.1%. The growth was 109% in assay [7], 107% in assay [8], 46.2% in assay [9] and 23.2% in assay [10].

For `Oc1ccccc1/C=N\NC(=S)Nc1ccc(F)cc1`, the growth in assay [1] was 18.5%; in assay [2], 29.8%; in assay [3] it was 36.6%; in assay [4] it was 7.46% (active); in assay [5] it was 49.1%; in assay [6], 13.8%. The growth was -4.58% (active) in [7], 91.9% in assay [8], 14% in assay [9] and 7.67% (active) in [10].

With `Cn1c(=O)c2c(ncn2CCC(=O)Nc2ccc(F)cc2)n(C)c1=O`, the growth in assay [1] was 104%; in assay [2], 101%; in assay [3], 105%; in [4], 90%; in assay [5], 95%; in assay [6], 110%. The growth in [7] is 92.9%; in [8] it was 103%; in assay [9] it was 97.5%; in assay [10], 101%.

With `O=S(=O)(NCCNc1cc(-c2cn(-c3ccccc3)nc2-c2cccc(O)c2)ccn1)c1ccc(C(F)(F)F)cc1`, the growth was 56.2% in assay [1]; 52.3% in [2]; 33.9% in assay [3]; -39.8% (active) in assay [4]; 59.9% in assay [5]; 18.3% in assay [6]. Also, the growth is -1.88% (active) in assay [7], 52.6% in assay [8], 16.9% in assay [9] and 4.81% (active) in [10].

On to `OCC(CO)(CCl)CCl`, for which the growth in [1] was 87.8%; in [2], 104%; in assay [3], 98.3%; in [4] it was 104%; in [5], 95%; in assay [6] it was 104%. The growth in assay [7] is 95%; in assay [8] it was 111%; in assay [9] it was 90.4%; in [10], 91.1%.

Regarding `CN1CCN(c2ccc3nc(-c4[nH]ncc4Nc4ncnc5c4OCCCN5)[nH]c3c2)CC1`, the growth in [1] is -56.1% (active); in assay [2] it was -59.6% (active); in [3], -59.5% (active); in assay [4] it was -77.3% (active); in assay [5], -62.7% (active); in assay [6], -98.4% (active). The growth in assay [7] is -86.2% (active); in assay [8], -95.7% (active); in assay [9] it was -25.7% (active); in assay [10], -22.5% (active).

As to `CCOC(=O)C/C(=C\c1ccccc1)C(C)=O`, the growth in assay [1] was 89.3%; in assay [2], 102%; in assay [3], 105%; in assay [4] it was 99.3%; in assay [5], 96.3%; in assay [6], 107%. Besides, the growth was 94.5% in [7], 114% in [8], 90.3% in [9] and 93.8% in assay [10].

`O=C1c2cc3c(cc2-c2c1c1ccc(F)cc1c(=O)n2CCCN1CCOCC1)OCO3`: the growth was 82.1% in assay [1]; 82.4% in assay [2]; 33.2% in assay [3]; 35.9% in assay [4]; 106% in assay [5]; 4.58% (active) in assay [6]. Moreover, the growth in assay [7] was 17.2%; in assay [8], 59%; in assay [9] it was 19.6%; in [10] it was 3.65% (active).

For `CCN(CC)CCCCCCNc1ccnc2cc(Cl)ccc12`, the growth in assay [1] was 128%; in assay [2], 76.5%; in assay [3], 84.9%; in [4], 86.1%; in assay [5], 113%; in assay [6], 111%. Moreover, the growth in assay [7] was 84.2%; in assay [8], 118%; in assay [9], 113%; in assay [10] it was 101%.

With `CC(C)c1cc(C(=O)O)c(O)c(C(C)C)c1.CC(C)c1cc(C(=O)O)c(O)c(C(C)C)c1.[Mn]`, the growth in [1] is 118%; in [2] it was 102%; in assay [3], 101%; in assay [4] it was 85.5%; in assay [5], 106%; in assay [6] it was 103%. Further, the growth in [7] is 100%; in [8] it was 126%; in assay [9] it was 95.1%; in [10] it was 99.2%.

The values are drawn from PubChem BioAssay (NCI).
